The list is a sample of the results.
PostGolgi yeast = growth inhibition of a yeast mutant, post-Golgi transport screen. AID 739. inhibition, % at 10 µM. post-Golgi transport phenotypic cell assay. actives 0.9% (n = 98,000);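 also: yeast cells grown in 1536-well plates; yeast grown about 18 h at 30C before absorbance read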
CYP2C19 activ = increases human CYP2C19 enzyme activity | recombinant CYP2C19, luciferin-H EGE luminescence; active compounds read high; 0 = fully inhibited enzyme, 1 = untreated enzyme | activation factor at 5 µM | 96,000 tested, under 10 active;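 active = activation factor of at least 2 at 5 µM in the primary screen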;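 also: 0 = wells with 2.5 mM tranylcypromine and 1 = vehicle-only wells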
CYP2C9 inhib = blocks human cytochrome P450 2C9. AID 777. actives 20% (n = 96,000). P11712. inhibition, % at 5 µM. CYP2C9 Supersomes, luciferin-H conversion, luminescence;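 active = blocking of liver enzyme CYP2C9 beyond about 50% at 5 µM, limit read from the data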
Target sequence (P11712 whole entry, looked up): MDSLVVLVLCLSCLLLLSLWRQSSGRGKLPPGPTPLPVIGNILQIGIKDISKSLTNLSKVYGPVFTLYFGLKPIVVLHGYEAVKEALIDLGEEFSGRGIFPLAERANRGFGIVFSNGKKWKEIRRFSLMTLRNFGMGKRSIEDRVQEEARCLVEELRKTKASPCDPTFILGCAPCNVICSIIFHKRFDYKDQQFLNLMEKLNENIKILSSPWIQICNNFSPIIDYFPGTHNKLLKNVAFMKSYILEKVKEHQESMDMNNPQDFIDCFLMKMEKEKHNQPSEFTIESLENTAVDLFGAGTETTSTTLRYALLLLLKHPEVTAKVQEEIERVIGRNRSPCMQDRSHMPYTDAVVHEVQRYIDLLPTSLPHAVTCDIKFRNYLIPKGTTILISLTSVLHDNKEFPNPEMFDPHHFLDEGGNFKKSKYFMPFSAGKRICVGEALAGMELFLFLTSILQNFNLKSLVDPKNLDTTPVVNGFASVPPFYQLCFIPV
PostGolgi ctrl = growth of the yeast control strain, post-Golgi counter-screen | inhibition, % at 10 µM | efflux-deficient yeast background strain, growth absorbance A615, 16 h | AID 738 | actives 5% (n = 98,000)
CYP2C9 activ = activators of human CYP2C9; actives 1.4% (n = 96,000); recombinant CYP2C9, luciferin-H conversion, luminescence; active compounds read high; factor 1 = untreated enzyme, 0 = blocked; activation factor at 5 µM; AID 1024;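 active = activation factor of 2 or more for CYP2C9 at a 5 µM dose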;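 also: 0 = sulfaphenazole-blocked wells and 1 = vehicle-only wells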
CYP2C19 inhib = inhibitors of human CYP2C19; CYP2C19 Supersomes, luciferin-H EGE luminescence, 30 min; inhibition, % at 5 µM; actives 21% (n = 96,000); AID 778;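 active = CYP2C19 inhibition above a set limit at 5 µM in the primary screen, cut at about 50% in these data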;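 also: plate controls were negative control wells for no effect and 2.5 mM tranylcypromine positive control for full effect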
Active calls of the source: *; . = no result shown. Rule as the data show it, unless noted: active = inhibition above about 30%; inactive = the rest.

SMILES	PostGolgi yeast	CYP2C19 activ	CYP2C9 inhib	PostGolgi ctrl	CYP2C9 activ	CYP2C19 inhib
CCCC(CCC)C(=O)Nc1cccc(C(=O)O)c1	1.5	1.1	-8.7	0.6	1.1	-5.6
COCCCNC(=O)Cn1cc2c(n1)CCC(C)C2 (stereo not drawn)	2.7	1	-23.3	7.0	1.2	-3.2
COC(=O)c1ccccc1NC(=O)Nc1ccc2c(c1)OCO2	-1.1	0.7	18.0	6.5	0.8	30.3
Cc1cc(NC(=O)COC(=O)C2CCN(S(=O)(=O)c3c(Cl)cccc3Cl)CC2)no1	-1.8	0.6	42.4	0.0	0.6	42.5
COc1ccc(Cn2nnnc2C(c2cc3cccc(C)c3[nH]c2=O)N2CCOCC2)cc1 (stereo not drawn)	2.1	1	-2.1	34.1*	1	1.0
CCNS(=O)(=O)c1ccc(Br)c(OC)c1	-7.3	0.7	-115.7	6.8	2.2*	29.3
O=C(Nc1ncc2c(n1)-c1ccccc1OC2)c1ccc(Cl)cc1Cl	-1.9	0.8	0.2	2.5	1	22.0
O=C(Nc1ccc2snnc2c1)N1CCN(c2ccccc2)CC1	.	0.5	41.0	.	0.6	49.4
O=C1c2ccccc2NC(c2ccc(F)cc2)N1Cc1ccco1 (stereo not drawn)	-5.1	0.5	67.7*	11.4	0.3	53.0*
C=CCn1c(SCC(=O)c2cc(C)n(C(C)COC)c2C)nc2sc(C)c(C)c2c1=O (stereo not drawn)	-3.4	0.1	91.3*	27.9	0.1	88.9*
Cn1nc(-c2ccccc2)c(CSc2ccccc2)c1Cl	-1.8	0.8	14.5	18.1	0.9	16.2
c1ccc(-n2nnnc2Sc2n[nH]c(-c3ccncc3)n2)cc1	1.5	0.6	80.5*	2.2	0.2	43.3
CCOC(=O)N1CCC(NS(=O)(=O)c2ccc3c(c2)oc(=O)n3C)CC1	-4.3	0.8	4.0	0.0	1	15.6
CC(C)(C)OC(=O)N1CCOCCOCCN(C(=O)OC(C)(C)C)CCOCC1	3.8	0.5	39.4	0.5	0.6	47.8
CCN(CC)c1ccc(-n2c(C)c(C(C)=O)c(C(C)=O)c2C)cc1	3.4	0.3	79.7*	21.3	0.2	67.2*
COc1cc(NC(=O)CSCc2cnn(-c3ccccc3)c2-n2cccc2)cc(OC)c1	-9.5	.	.	14.1	.	.
CCn1c(SCC(=O)Nc2ccccc2-c2ccccc2)nnc1-c1ccoc1C	1.1	0.2	85.5*	8.4	0.1	80.3*
O=C(CC(c1ccccc1)c1ccccc1O)N1CCCC1 (stereo not drawn)	3.7	0.6	3.2	2.3	1	35.3
O=C(c1ccc(N2CCCCC2)c([N+](=O)[O-])c1)N1CCOCC1	-6.5	0.8	-1.6	-4.4	1	16.4
COC(=O)c1cc2ccsc2n1CC(=O)NCC1CCCO1 (stereo not drawn)	14.6	0.6	7.5	-5.0	0.9	35.6
Cc1ccc(S(=O)(=O)N2CCCC2C(=O)Nc2nccs2)cc1 (stereo not drawn)	6.9	0.4	60.9*	13.4	0.4	60.5*
O=C(/C=C/c1ccc(Cl)cc1)c1cccnc1	38.6*	0.1	51.7*	15.5	0.5	93.7*
O=C(CNC(=O)c1ccc([N+](=O)[O-])cc1)c1ccccc1	0.5	0.7	-23.7	-2.1	1.2	26.1
CCN(CC)C(=O)CSc1nnc(-c2cc(OC)cc(OC)c2)o1	-7.0	0.7	-27.1	2.4	1.3	28.1
CCCNC(=O)Nc1nccs1	4.8	1	-1.6	8.3	1	-0.6
SMILES	PostGolgi yeast	CYP2C19 activ	CYP2C9 inhib	PostGolgi ctrl	CYP2C9 activ	CYP2C19 inhib
COc1ccc(OCC(=O)O/N=C(\N)Cc2ccc(Cl)cc2Cl)cc1	-7.5	0.9	0.5	2.7	1	9.8
c1ccc(-c2nnc(-c3ccccn3)nc2NC2CCCCC2)cc1	39.7*	1	48.0	87.5*	0.5	-1.4
Cc1ccc(NC(=O)CCC(=O)NNC(=O)COc2cccc3ccccc23)c(C)c1	-11.9	0.9	-13.5	-15.1	1.1	5.3
Cc1ccc(-n2ncc3c(=O)n(CC(=O)Nc4cccc(Cl)c4)cnc32)cc1C	7.8	1	11.5	12.3	0.9	3.1
COc1ccccc1/C=C/C=N/N1CCN(Cc2cccc3ccccc23)CC1	-7.3	0.9	-5.6	0.1	1.1	6.0
CN(C)CCCNC(=O)c1ccc(-c2nc(-c3ccc(Cl)cc3)cs2)cc1	-0.8	0.7	15.7	38.5*	0.8	29.6
COc1ccc(OC)c(Nc2nc(-c3sc(NC(=O)c4ccccc4)nc3C)cs2)c1	-5.5	1.1	13.8	-2.4	0.9	-5.8
CN(C)c1ccc(-c2noc(-c3ccccc3O)n2)cc1	3.8	0.9	2.4	8.0	1	12.1
O=C(NCc1ccco1)c1ccc(CS(=O)(=O)Cc2ccc(Cl)cc2)o1	-2.5	0.6	37.4	-1.2	0.6	43.7
O=C(c1ccc(Cl)c(Cl)c1)N(Cc1ccco1)c1ccc(O)cc1	0.5	0	98.3*	25.2	0	99.0*
Cc1ccccc1NC(=O)c1cc(N)ccc1N1CCCCC1	6.9	0	86.3*	10.3	0.1	97.6*
COc1cccc(/C=N/NC(=O)c2[nH]c(C)c(C(=O)N/N=C/c3cccc(OC)c3O)c2C)c1O	-11.7	1.1	-8.0	-4.7	1.1	-7.6
O=C(c1csc2c1CCCCC2)N1CCN(c2ncccn2)CC1	-1.8	0.1	88.7*	7.7	0.1	87.8*
Cc1ccc(-n2c(SCC(=O)Nc3ccc4cn[nH]c4c3)nnc2-c2ccco2)cc1	-2.3	0.9	45.6	14.4	0.5	9.6
COc1ccc(Cc2c(O)nc[nH]c2=O)cc1	-0.9	1	5.1	1.2	0.9	-0.7
CCOC(=O)c1c(C)[nH]c(C(=O)Nc2ccc3c(c2)OCO3)c1C	-0.2	0.1	34.5	7.5	0.7	86.0*
COc1ccc(-c2cc(C(F)(F)F)nc(-n3cc(Cl)cn3)n2)cc1	12.4	0.8	35.8	41.0*	0.6	16.8
O=C(CN(C(=O)CSc1nc2ccccc2o1)c1ccccc1)NC1CCCCC1	3.5	0.2	49.9	10.9	0.5	76.8*
Oc1ccccc1-c1nc(N2CCN(Cc3ccccc3)CC2)c2ccccc2n1	-5.2	0.3	73.9*	42.0*	0.3	65.1*
O=C1NNC(=O)C2C3C=CC(C4CC34)C12 (stereo not drawn)	4.5	1	1.6	-13.2	1	3.6
CCCCCCNCc1ccc(Br)cc1	-1.0	0.2	1.1	1.8	1	75.4*
CCCCC(=O)Nc1ccc(C(=O)NNC(=O)c2ccccc2Br)cc1	-0.2	1.2	2.3	-9.6	1	-15.4
Cc1cccc(N(CC(=O)NCc2ccc3c(c2)OCO3)C(=O)CCC(=O)Nc2ccccn2)c1C	1.7	0.2	58.8*	3.1	0.4	81.9*
CCc1nn(-c2ccccc2)c(N)c1-c1ccc(OC)c(OC)c1	-5.3	1	-68.0	10.9	1.7	2.8
O=C(O)c1[nH]nc2c1COc1ccccc1-2	6.1	1.2	-14.0	2.0	1.1	-20.6

Assay outcomes: PubChem BioAssay, several laboratories
